From article PMC5540273 (PLoS ONE, 2017)

tested on: MAPKAPK5; details: concentration: 1 μM, replicates: in singlicate; n = 1
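Note: KINOMEscan kinase panel screen.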

| Structure (SMILES) | %Inh [%] |
| --- | --- |
| O=C(Nc1cccc(-c2nn3ncccc3c2-c2ccnc(Nc3cccc(C(F)(F)F)c3)n2)c1)c1c(F)cccc1F [GSK299495] | 0 |
| O=C(c1ccc(-c2cc(-c3c[nH]nc3-c3ccccn3)ccn2)cc1)N1CCOCC1 [GW812171] | 0 |
| Cc1cccc(Cn2ccn3c(=O)cc(N4CCOCC4)nc23)c1 [GSK2297542] | 0 |
| NS(=O)(=O)c1cccc(-c2ccc3ncc(N4CCOCC4)nc3c2)c1 [GSK1535721] | 0 |
| CCc1ccnc(/C=C/c2n[nH]c3cc(Sc4ccccc4C(=O)NC)ccc23)c1 | 0 |
| O=c1cc(N2CCOCC2)nc2n(Cc3cccc(C(F)(F)F)c3)ccn12 [GSK2297543] | 0 |
| COC(=O)Nc1nc2cc(Oc3ccc(NC(=O)Nc4cc(F)ccc4F)cc3)ccc2[nH]1.Cl [GW701424] | 0 |
| NS(=O)(=O)CCc1cccc(Nc2nccc(-c3c(-c4cccc(NC(=O)c5c(F)cccc5F)c4)nn4ccccc34)n2)c1 [GSK336735] | 0 |
| O=C(NCCNc1ccnc(Nc2ccc(F)cc2)n1)c1cc2ccccc2s1 [GSK1379874] | 0 |
| CC(C)(C)n1cnc2c(N)ncnc21 [SKF-97359] | 0 |
| COc1cc2c(cc1OC[C@@H](O)CO)ncc1c3ccc(C#N)cc3[nH]c21 | 0 |
| O=C(NCCNc1ccnc(Nc2ccc(F)cc2)n1)Nc1ccccc1F [GSK1379880] | 0 |
| Fc1ccc(-c2ncn(CCCN3CCOCC3)c2-c2ccccn2)cc1 [SB-211742] | 0 |
| O=C(Nc1n[nH]c2cc(-c3cccc(F)c3)ccc12)C1CC1 [SB-735464] | 21 |
| Cc1nnc(-c2ccc(C)c(-c3ccc(C(=O)Nc4ccc(NS(C)(=O)=O)cc4)cc3)c2)o1 [GW702865] | 0 |
| CNc1ncnc2[nH]ncc12 [SKF-18355] | 0 |
| Cc1cccc(-c2nc(-c3ccc(S(C)(=O)=O)cc3)sc2-c2ccncc2)c1 | 0 |
| Nc1nc(-c2ccc3c(N)n[nH]c3c2)cc(N2CCCC2)n1 [GSK2227430] | 0 |

| Structure (SMILES) | %Inh [%] |
| --- | --- |
| Fc1ccc(-c2ncn(CCCN3CCOCC3)c2-c2cccnc2)cc1 [SB-211743] | 0 |
| [2H]C([2H])(c1cccc(C(F)(F)F)c1C)n1ccn2c(=O)nc(N3CCOCC3)cc12 [GSK2336394] | 0 |
| c1ccc(-c2cc(-c3c[nH]nc3-c3ccccn3)ccn2)cc1 [GW576604] | 0 |
| CCc1nc(-c2cccc(C)c2)c(-c2ccnc(NCc3ccccc3)c2)s1 | 0 |
| Cn1ccc2ncnc(Oc3ccc(NC(=O)Nc4ccncc4)c(Cl)c3)c21 | 0 |
| COCCNC(=O)c1ccc(-c2cc(C(=O)NC3CC3)cc(F)c2C)cc1 [GW868318] | 5 |
| O=C1NC(=O)C(N2CCc3ccccc32)=C1c1cccc(Cl)c1 [SB-408010] | 0 |
| CN(C1=C(c2ccccc2)C(=O)NC1=O)c1ccccc1 [SB-334860] | 0 |
| NCC(NC(=O)c1cc(-c2cn[nH]c2)c(-c2ccnc3[nH]ccc23)s1)c1ccccc1.O=C(O)C(F)(F)F.O=C(O)C(F)(F)F (centres unmarked) [GSK1325775] | 0 |
| COc1ccc(Nc2nccc(N3CCC(NC(=O)Nc4cccc(C(C)=O)c4)C3)n2)cc1 (centres unmarked) [GSK1379731] | 0 |
| Cn1cc(-c2ccc3c(c2)CCN3C(=O)Cc2ccccc2Cl)c2c(N)ncnc21 [GSK2608885] | 3 |
| O=c1cc(N2CCOCC2)nc2n(Cc3cccc(F)c3)ccn12 [GSK2297430] | 0 |
| CN(C(=O)c1ccc(-c2cc(-c3c[nH]nc3-c3ccccn3)ccn2)cc1)C1CCOCC1 [GW810083] | 0 |
| NCCNS(=O)(=O)c1ccc(-c2ccnc3[nH]ccc23)cc1 [GSK977617] | 0 |
| CC(=O)Nc1ccc(COc2ccc(Nc3ccnc4cc(-c5ccccn5)ccc34)cc2)cc1.Cl [GW440148] | 2 |
| NS(=O)(=O)c1cccc(-c2ccc3nccc(-c4cccc(S(N)(=O)=O)c4)c3c2)c1 [GW867253] | 0 |
| N#Cc1c(N2CCOCC2)sc(-c2ccn[nH]2)c1-c1ccc(Cl)cc1 | 2 |
